Test results taken from paper PMC8136818, “Evolving origin-of-transfer sequences on staphylococcal conjugative and mobilizable plasmids—who’s mimicking whom?”.

T1: SmpO408 (Staphylococcus aureus M0408)
T1 chain: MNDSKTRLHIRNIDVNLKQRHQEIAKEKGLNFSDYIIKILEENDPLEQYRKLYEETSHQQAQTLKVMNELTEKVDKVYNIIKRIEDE

T2: SmpOUNa (plasmid pC02)
T2 chain: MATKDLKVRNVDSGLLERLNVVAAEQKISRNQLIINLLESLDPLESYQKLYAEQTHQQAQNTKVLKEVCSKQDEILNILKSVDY

T3: SmpOSep (Staphylococcus epidermidis VCU120)
T3 chain: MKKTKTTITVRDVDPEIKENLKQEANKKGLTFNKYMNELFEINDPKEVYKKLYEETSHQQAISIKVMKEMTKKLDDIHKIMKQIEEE


Biological target: T1, SmpO408
Test: SPR (ReDCaT); 250 mM NaCl; 10 mM HEPES, 3 mM EDTA, 0.05% Tween 20, NaCl 150 mM (SmpO49 screens), 300 mM (SmpO45, SmpO408, SmpOUNa screens) or 250 mM (Table S4); pH and temperature not stated; protein 1 uM; high values mean tight binding
Settings: protein: recombinant; tags: His6-TEV, cleaved; chain copies: 4

Row | Binder | binding signal [%Rmax]
1 | ossA408 (dsDNA) DNA 1: TTATAGGCGCCTAATA DNA 2: TATTAGGCGCCTATAA | 52.8

Biological target: T1, SmpO408
Test: SPR (ReDCaT); 300 mM NaCl; 10 mM HEPES, 3 mM EDTA, 0.05% Tween 20, NaCl 150 mM (SmpO49 screens), 300 mM (SmpO45, SmpO408, SmpOUNa screens) or 250 mM (Table S4); pH and temperature not stated; protein 1 uM; high values mean tight binding
Settings: protein: recombinant; tags: His6-TEV, cleaved; chain copies: 4
Outline: (§1)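 The running buffer was 10 mM HEPES, 300 mM NaCl, 3 mM EDTA, 0.05% Tween 20, and protein at 1 μM was injected at 30 μl/min for 60 s contact and 60 s dissociation. The protein had been expressed in E. coli BL21(DE3)pLysS, cleaved of its tag, and purified by nickel-affinity and size-exclusion chromatography. OriT oligonucleotides were captured at 1 μM on Fc2 of a Biacore T200 SA chip by reusable DNA capture, and a linker was captured on Fc1. Values are DNA binding expressed as %Rmax.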

Row | Binder | binding signal [%Rmax]
2 | ossA408 (dsDNA) DNA 1: TTATAGGCGCCTAATA DNA 2: TATTAGGCGCCTATAA | 63.9 ± 1.02
3 | OT408.5 (dsDNA) DNA 1: CGGTTTTATAGGCGCCTAATAAAAACCTCT DNA 2: AGAGGTTTTTATTAGGCGCCTATAAAACCG | 109
4 | ossA408-15 (dsDNA) DNA 1: TTATAGGCGCCTAAAA DNA 2: TTTTAGGCGCCTATAA | 63 ± 1.28
5 | ossA408-1 (dsDNA) DNA 1: ATATAGGCGCCTAATA DNA 2: TATTAGGCGCCTATAT | 67.4 ± 2.06
6 | OT408 For/Rev_14 (dsDNA) DNA 1: GTATCCCTTGAAATGTCTGGCTTCGCCAGA DNA 2: TCTGGCGAAGCCAGACATTTCAAGGGATAC | 8.57
7 | ossA408 G6C (dsDNA) DNA 1: TTATACGCGCCTAATA DNA 2: TATTAGGCGCGTATAA | 35.5 ± 2.44
8 | ossA408-9 (dsDNA) DNA 1: TTATAGGCCCCTAATA DNA 2: TATTAGGGGCCTATAA | 6.86 ± 1.04
9 | ossA408-7 (dsDNA) DNA 1: TTATAGCCGCCTAATA DNA 2: TATTAGGCGGCTATAA | 49.8 ± 2.35
10 | ossA408 C11G (dsDNA) DNA 1: TTATAGGCGCGTAATA DNA 2: TATTACGCGCCTATAA | 34.5 ± 1.85
11 | ossA408-13 (dsDNA) DNA 1: TTATAGGCGCCTTATA DNA 2: TATAAGGCGCCTATAA | 63.9 ± 1.66
12 | OT408 For/Rev_17 (dsDNA) DNA 1: CCCACCTTTTTAATAGGTGGCAAATTTCCC DNA 2: GGGAAATTTGCCACCTATTAAAAAGGTGGG | 64.6
13 | OT408 For/Rev_7 (dsDNA) DNA 1: GTACAGACACAATATATAGGGGTACATTTT DNA 2: AAAATGTACCCCTATATATTGTGTCTGTAC | 7.42
14 | ossA408-8 (dsDNA) DNA 1: TTATAGGGGCCTAATA DNA 2: TATTAGGCCCCTATAA | 7.62 ± 1.09
15 | OT408 For/Rev_10 (dsDNA) DNA 1: GGGTACAAAACGGTTTTATAGGCGCCTAAT DNA 2: ATTAGGCGCCTATAAAACCGTTTTGTACCC | 71.2
16 | ossA408-10 (dsDNA) DNA 1: TTATAGGCGGCTAATA DNA 2: TATTAGCCGCCTATAA | 48.1 ± 2.02
17 | ossA408-2 (dsDNA) DNA 1: TAATAGGCGCCTAATA DNA 2: TATTAGGCGCCTATTA | 65.7 ± 2.04
18 | OT408 For/Rev_15 (dsDNA) DNA 1: AAATGTCTGGCTTCGCCAGACCCACCTTTT DNA 2: AAAAGGTGGGTCTGGCGAAGCCAGACATTT | 14.3
19 | ossA408-5 (dsDNA) DNA 1: TTATTGGCGCCTAATA DNA 2: TATTAGGCGCCAATAA | 67.9 ± 1.54
20 | OT408 For/Rev_13 (dsDNA) DNA 1: AAAAACCTCTGTATCCCTTGAAATGTCTGG DNA 2: CCAGACATTTCAAGGGATACAGAGGTTTTT | 4.19
21 | ossA408-3 (dsDNA) DNA 1: TTTTAGGCGCCTAATA DNA 2: TATTAGGCGCCTAAAA | 64.4 ± 1.7
22 | ossA408-4 (dsDNA) DNA 1: TTAAAGGCGCCTAATA DNA 2: TATTAGGCGCCTTTAA | 69 ± 1.82
23 | ossA408-16 (dsDNA) DNA 1: TTATAGGCGCCTAATT DNA 2: AATTAGGCGCCTATAA | 65.1 ± 0.98
24 | ossA408-14 (dsDNA) DNA 1: TTATAGGCGCCTATTA DNA 2: TAATAGGCGCCTATAA | 63 ± 0.997
25 | OT408 For/Rev_12 (dsDNA) DNA 1: GGCGCCTAATAAAAACCTCTGTATCCCTTG DNA 2: CAAGGGATACAGAGGTTTTTATTAGGCGCC | 25.9
26 | OT408 For/Rev_8 (dsDNA) DNA 1: AATATATAGGGGTACATTTTGGGTACAAAA DNA 2: TTTTGTACCCAAAATGTACCCCTATATATT | 5.29
27 | ossA408-12 (dsDNA) DNA 1: TTATAGGCGCCAAATA DNA 2: TATTTGGCGCCTATAA | 68.3 ± 1.07
28 | OT408 For/Rev_9 (dsDNA) DNA 1: GGTACATTTTGGGTACAAAACGGTTTTATA DNA 2: TATAAAACCGTTTTGTACCCAAAATGTACC | 4.6
29 | OT408 For/Rev_18 (dsDNA) DNA 1: TAATAGGTGGCAAATTTCCCTTATGCTCTT DNA 2: AAGAGCATAAGGGAAATTTGCCACCTATTA | 60.1

Biological target: T2, SmpOUNa
Test: as above
Settings: protein: recombinant; tags: His6-TEV, cleaved; chain copies: 4
Outline: as §1

Row | Binder | binding signal [%Rmax]
30 | OTUNA.4 (dsDNA) DNA 1: TTAATTTTTGTGACCCCCATAAGATAAATG DNA 2: CATTTATCTTATGGGGGTCACAAAAATTAA | 58.4 ± 1.36
31 | OTUNa For/Rev_7 (dsDNA) DNA 1: CAATATATTGTGTCACAAAAGTGTGACAAT DNA 2: ATTGTCACACTTTTGTGACACAATATATTG | 3.471 ± 0.00557
32 | OTUNa For/Rev_9 (dsDNA) DNA 1: GTGTGACAATTTAATTTTTGTGACCCCCAT DNA 2: ATGGGGGTCACAAAAATTAAATTGTCACAC | 53.342 ± 0.0463
33 | OTUNa For/Rev_12 (dsDNA) DNA 1: AAGATAAATGTTTAAAACCCTTGAAATATC DNA 2: GATATTTCAAGGGTTTTAAACATTTATCTT | 1.56 ± 0.168
34 | OTUNa For/Rev_18 (dsDNA) DNA 1: GGGTACATATTTCCCTTATGCTCTTACAAA DNA 2: TTTGTAAGAGCATAAGGGAAATATGTACCC | 26.2 ± 1.85
35 | OTUNa For/Rev_8 (dsDNA) DNA 1: TGTCACAAAAGTGTGACAATTTAATTTTTG DNA 2: CAAAAATTAAATTGTCACACTTTTGTGACA | 17 ± 0.439
36 | OTUNa For/Rev_11 (dsDNA) DNA 1: TGACCCCCATAAGATAAATGTTTAAAACCC DNA 2: GGGTTTTAAACATTTATCTTATGGGGGTCA | 18.2 ± 1.39
37 | OTUNa For/Rev_16 (dsDNA) DNA 1: AGATTACCCATTATAAAATGGGTACATATT DNA 2: AATATGTACCCATTTTATAATGGGTAATCT | 12.5 ± 0.926
38 | OTUNa For/Rev_17 (dsDNA) DNA 1: TTATAAAATGGGTACATATTTCCCTTATGC DNA 2: GCATAAGGGAAATATGTACCCATTTTATAA | 9.96 ± 0.667

Biological target: T3, SmpOSep
Test: SPR (ReDCaT); 250 mM NaCl; 10 mM HEPES, 3 mM EDTA, 0.05% Tween 20, NaCl 150 mM (SmpO49 screens), 300 mM (SmpO45, SmpO408, SmpOUNa screens) or 250 mM (Table S4); pH and temperature not stated; protein 1 uM; high values mean tight binding
Settings: protein: recombinant; tags: His6-TEV, cleaved; chain copies: 4

Row | Binder | binding signal [%Rmax]
39 | ossASep (dsDNA) DNA 1: TTTGCATACATTTAAA DNA 2: TTAAATGTATGCAAA | 18.8
40 | ossB49 (dsDNA) DNA 1: CCGATGATAGCAAATT DNA 2: AATTTGCTATCATCGG | 0.6
41 | ossBSep (dsDNA) DNA 1: TAAATGTATGCATATT DNA 2: AATATGCATACATTTA | 16.5
